Measured values from PubChem BioAssay.
Active and inactive are the calls of the source. Unless noted, how the calls were made is not given here.

Experiments:
[1] = tested on: Wnt5a (protein binding on small-molecule microarray); experiment: small molecules binding Wnt5a protein – biophysical, small-molecule microarray, 635/667 nm fluorescence, primary screen (AID 1142); conditions: 635 nm fluorescence, higher = more signal;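 further: fluorescence read at 667 nm with signal to noise per printed feature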
[2] = ATP-based viability of Huh7 replicon cells – cell-based, CellTiter-Glo luminescence, basal, 48 h, cytotoxicity control for HCV replication inhibitor project, primary screen (AID 1143); conditions: higher = more signal, called active from +8 up or from −8 down;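 further: Huh7 hepatoma cells carrying a hepatitis C replication reporter with no stimulus; test concentration not given here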
[3] = Pseudomonas biofilm growth suppression – PAO1 strain, BacTiter-Glo luminescence, LB-PBS, primary screen (AID 1144); conditions: P. aeruginosa PAO1 biofilm, 12 h, higher = more signal
[4] = basal CRE-LacZ reporter activity in PC12 – cell-based, unstimulated, primary screen (AID 1145); conditions: no forskolin, luminescence, 4.5 h, higher = more signal, called active from +8 up or from −8 down
[5] = forskolin-driven CRE-LacZ activity in PC12 – cell-based, CRE-LacZ reporter, forskolin-stimulated, primary screen (AID 1146); conditions: luminescence, 4.5 h, higher = more signal, called active from +8 up or from −8 down;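 further: PC12 cells with 6xCRE LacZ reporter stimulated by forskolin 10 µM; beta-galactosidase reporter signal reflecting CREB driven transcription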
[6] = molecular target: Streptavidin (Streptomyces avidinii) (UniProt P22629); experiment: compounds binding control protein streptavidin – biophysical, small-molecule microarray, 635/667 nm fluorescence, artefact control for SMM compound annotation, primary screen (AID 1147); conditions: higher = more signal;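 further: signal reflects streptavidin binding to arrayed compounds as a control protein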
Sequence of Streptavidin (Streptomyces avidinii) (P22629 whole entry, looked up): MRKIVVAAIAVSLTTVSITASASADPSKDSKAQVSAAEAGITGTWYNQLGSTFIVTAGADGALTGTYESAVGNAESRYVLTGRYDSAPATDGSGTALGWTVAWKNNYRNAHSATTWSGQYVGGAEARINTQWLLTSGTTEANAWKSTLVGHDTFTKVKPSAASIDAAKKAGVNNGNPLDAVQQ

[7] = probe aInhba binding on compound microarray – biochemical, small-molecule microarray, 635/667 nm fluorescence, primary screen (AID 1148); conditions: higher = more signal;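 further: score merges 667nm spot fluorescence with signal-to-noise for antibody binding to printed compounds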
Torsin-1A (Homo sapiens) [8] = molecular target: Torsin-1A (Homo sapiens) (UniProt O14656); experiment: TOR1A wild-type binding on microarray – cell lysate, small-molecule microarray, lysate, 635/667 nm, primary screen (AID 1149); conditions: COS7 hTOR1A-WT lysate, 635 nm fluorescence, higher = more signal
Sequence of Torsin-1A (Homo sapiens) (O14656 whole entry, looked up): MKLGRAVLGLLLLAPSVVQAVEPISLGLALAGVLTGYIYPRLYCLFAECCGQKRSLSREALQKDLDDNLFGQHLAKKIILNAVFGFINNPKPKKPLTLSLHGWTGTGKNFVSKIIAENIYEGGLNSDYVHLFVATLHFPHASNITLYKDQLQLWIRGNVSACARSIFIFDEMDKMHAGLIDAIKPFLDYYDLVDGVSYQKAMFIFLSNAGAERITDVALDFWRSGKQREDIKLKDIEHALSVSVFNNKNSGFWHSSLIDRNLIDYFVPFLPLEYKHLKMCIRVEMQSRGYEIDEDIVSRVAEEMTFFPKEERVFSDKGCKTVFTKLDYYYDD

Torsin-1A (Homo sapiens) [9] = molecular target: Torsin-1A (Homo sapiens) (UniProt O14656); experiment: torsin A mutant lysate binding on microarrays – cell lysate, small-molecule microarray, COS7 lysate, 635/667 nm fluorescence, primary screen (AID 1150); conditions: COS7 hTOR1A mutant lysate, 635 nm fluorescence, higher = more signal;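 further: score pools 667 nm emission and signal to noise measuring lysate protein binding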
[10] = tested on: Sonic hedgehog protein (Shh); experiment: Sonic hedgehog microarray binding compounds – biochemical, small-molecule microarray, 635/667 nm fluorescence, primary screen (AID 1151); conditions: 635 nm fluorescence, higher = more signal;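 further: Shh protein binding to compounds spotted on small-molecule microarray slides; score combines spot fluorescence intensity with signal-to-noise across triplicate slides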
[11] = optical density shifts of acrAB sulA E. coli – strain DRC41, OD650, 48 h, E. coli filamentation inducer project, primary screen (AID 1152); conditions: higher = more signal, called active from +8 up or from −8 down;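 further: E. coli MC1000 strain DRC41 lacking acrAB efflux pump and sulA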
[12] = probe aLefty1 binding on compound microarray – biochemical, small-molecule microarray, 635/667 nm fluorescence, primary screen (AID 1153); conditions: higher = more signal;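 further: score merges spot fluorescence with signal-to-noise ratio from the scanned slide images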
[13] = plasmodial surface anion channel blockers, osmotic lysis – cell-based, P. falciparum Indochina, OD700, 1 h, primary screen (AID 1154); conditions: P. falciparum Indochina infected RBC osmotic lysis, higher = more signal, called active from +8 up or from −8 down
[14] = plasmodial surface anion channel blockers, osmotic lysis – cell-based, P. falciparum Indochina, OD700, 2 h, primary screen (AID 1155);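 further: lysis reports solute entry through the parasite surface anion channel PSAC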; conditions: P. falciparum Indochina infected erythrocytes, higher = more signal, called active from +8 up or from −8 down
[15] = changes in parasitized red cell lysis, either direction – P. falciparum Indochina, OD700, 3 h, PSAC antagonist project, primary screen (AID 1156); conditions: P. falciparum-infected erythrocytes, osmotic lysis, higher = more signal, called active from +8 up or from −8 down
[16] = plasmodial surface anion channel blockers, osmotic lysis – cell-based, P. falciparum Indochina, OD700, 18 h, primary screen (AID 1157); conditions: P. falciparum Indochina infected erythrocytes, osmotic lysis OD700, 18 h; higher = more signal, called active from +8 up or from −8 down
[17] = S6 kinase pathway phospho-S6 level changes – cell-based, A549, cytoblot, luminescence, serum-stimulated, primary screen (AID 1158); conditions: 5 h, higher = more signal;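 further: serum-stimulated A549 lung adenocarcinoma cells; signal is phosphorylated S6 detected by cytoblot immunostaining with HRP secondary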
[18] = molecular target: NADPH oxidase 2 (Homo sapiens) (UniProt P04839); experiment: compounds shifting NOX2 Amplex Red fluorescence – cell-based, HEK293-NOX2, PMA-stimulated, NOX inhibitor project, primary screen (AID 1159); conditions: 45 min, higher = more signal, called active from +8 up or from −8 down; further: test concentration not given here
Sequence of NADPH oxidase 2 (Homo sapiens) (P04839 whole entry, looked up): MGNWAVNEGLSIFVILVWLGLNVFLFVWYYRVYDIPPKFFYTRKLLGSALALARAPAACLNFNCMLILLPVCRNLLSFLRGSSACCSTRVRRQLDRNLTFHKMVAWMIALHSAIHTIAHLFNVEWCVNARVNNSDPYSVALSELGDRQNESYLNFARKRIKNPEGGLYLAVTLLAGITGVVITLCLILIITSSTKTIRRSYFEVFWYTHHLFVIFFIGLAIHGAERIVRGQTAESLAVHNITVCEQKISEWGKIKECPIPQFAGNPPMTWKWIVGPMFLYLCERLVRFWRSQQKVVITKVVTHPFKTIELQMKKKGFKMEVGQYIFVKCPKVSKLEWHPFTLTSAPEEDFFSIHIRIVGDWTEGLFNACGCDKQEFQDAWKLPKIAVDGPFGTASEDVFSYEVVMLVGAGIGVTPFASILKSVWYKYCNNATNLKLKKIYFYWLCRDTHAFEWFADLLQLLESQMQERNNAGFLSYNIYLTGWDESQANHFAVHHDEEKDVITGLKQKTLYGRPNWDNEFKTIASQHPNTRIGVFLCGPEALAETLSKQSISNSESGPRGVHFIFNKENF

[19] = molecular target: NADPH oxidase 4 (Homo sapiens) (UniProt Q9NPH5); experiment: compounds shifting NOX4 Amplex Red fluorescence – cell-based, HEK293-NOX4, tetracycline-induced, NOX inhibitor project, primary screen (AID 1160); conditions: HEK293-NOX4, Amplex Red H2O2 fluorescence, 45 min; higher = more signal, called active from +8 up or from −8 down
Sequence of NADPH oxidase 4 (Homo sapiens) (Q9NPH5 whole entry, looked up): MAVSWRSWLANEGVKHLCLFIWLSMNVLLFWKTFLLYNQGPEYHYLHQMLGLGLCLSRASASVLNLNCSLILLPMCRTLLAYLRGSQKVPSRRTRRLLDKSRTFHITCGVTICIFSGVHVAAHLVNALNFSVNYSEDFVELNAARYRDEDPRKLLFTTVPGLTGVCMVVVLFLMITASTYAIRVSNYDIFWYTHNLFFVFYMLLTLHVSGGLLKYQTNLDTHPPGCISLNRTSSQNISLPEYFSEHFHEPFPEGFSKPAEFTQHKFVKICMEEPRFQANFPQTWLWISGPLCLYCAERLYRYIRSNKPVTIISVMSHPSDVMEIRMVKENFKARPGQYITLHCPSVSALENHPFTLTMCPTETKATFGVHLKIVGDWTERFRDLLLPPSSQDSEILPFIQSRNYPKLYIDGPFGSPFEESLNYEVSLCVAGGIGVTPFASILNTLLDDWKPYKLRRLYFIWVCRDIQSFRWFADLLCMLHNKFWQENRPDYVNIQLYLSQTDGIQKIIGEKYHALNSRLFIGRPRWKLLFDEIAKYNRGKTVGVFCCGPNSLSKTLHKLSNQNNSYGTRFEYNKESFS

[20] = molecular target: NADPH oxidase 5 (Homo sapiens) (UniProt Q96PH1); experiment: compounds shifting NOX5 Amplex Red fluorescence – cell-based, HEK293-NOX5, NOX inhibitor project, primary screen (AID 1161); conditions: HEK293-NOX5, ionomycin, 45 min, higher = more signal
Sequence of NADPH oxidase 5 (Homo sapiens) (Q96PH1 whole entry, looked up): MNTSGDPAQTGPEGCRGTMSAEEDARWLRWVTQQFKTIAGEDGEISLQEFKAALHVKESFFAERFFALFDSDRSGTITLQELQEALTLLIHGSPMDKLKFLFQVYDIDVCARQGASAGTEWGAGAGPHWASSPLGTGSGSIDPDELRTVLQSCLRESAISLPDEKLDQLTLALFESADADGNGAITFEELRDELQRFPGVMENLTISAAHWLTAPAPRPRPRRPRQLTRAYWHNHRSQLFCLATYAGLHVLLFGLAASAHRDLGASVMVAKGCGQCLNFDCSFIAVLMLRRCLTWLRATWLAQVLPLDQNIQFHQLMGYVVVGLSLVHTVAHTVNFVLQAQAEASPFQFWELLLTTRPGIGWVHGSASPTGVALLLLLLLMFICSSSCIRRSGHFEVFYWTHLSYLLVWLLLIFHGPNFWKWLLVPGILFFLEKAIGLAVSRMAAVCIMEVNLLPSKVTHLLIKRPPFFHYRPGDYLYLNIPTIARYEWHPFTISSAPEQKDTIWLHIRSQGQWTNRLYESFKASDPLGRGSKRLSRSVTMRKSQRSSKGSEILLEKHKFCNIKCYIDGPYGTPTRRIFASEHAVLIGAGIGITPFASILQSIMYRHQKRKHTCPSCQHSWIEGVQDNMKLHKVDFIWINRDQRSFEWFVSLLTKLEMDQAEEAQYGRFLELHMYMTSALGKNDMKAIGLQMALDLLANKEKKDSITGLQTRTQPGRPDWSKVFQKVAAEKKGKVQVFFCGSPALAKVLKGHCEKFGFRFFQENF

SMILES | composite z-score [1] | z-score [2] | z-score [3] | z-score [4] | z-score [5] | composite z-score [6] | composite z-score [7] | composite z-score (Torsin-1A (Homo sapiens) [8]) | composite z-score (Torsin-1A (Homo sapiens) [9]) | composite z-score [10] | z-score [11] | composite z-score [12] | z-score [13] | z-score [14] | z-score [15] | z-score [16] | z-score [17] | z-score [18] | z-score [19] | z-score [20]
COC(=O)[C@@]1(Cc2ccccc2)[C@H]2c3cc(C(=O)N4CCCC4)n(Cc4cccc5ccccc45)c3C[C@H]2CN1C(=O)c1ccccc1 | 1.67 | -2.97 (inactive) | 0.786 (inactive) | 1.73 (inactive) | 0.941 (inactive) | 2.82 | 1.52 | -0.0124 | 0.669 | -0.27 | -1.22 (inactive) | 1.71 | 6.74 (inactive) | 1.43 (inactive) | 1.27 (inactive) | 1.3 (inactive) | -0.503 | 0.586 (inactive) | -0.237 (inactive) | 1.05
COCC(=C=CC[C@H](O)c1ccccc1OCCO)C[C@H](O)c1cc(Cl)cc(Cl)c1O | 0.626 | -8.22 (active) | 0.421 (inactive) | 24.4 (active) | -0.753 (inactive) | 0.423 | -0.0877 | -0.256 | 1.72 | 1.37 | -0.381 (inactive) | 0.233 | 7.9 (inactive) | 8.65 (active) | -9.18 (active) | 3.52 (inactive) | -0.539 | -5.19 (inactive) | -2.45 (inactive) | -3.1
CCOC(=O)C[C@H]1[C@H](OC(=O)c2ccc(C(=O)c3ccccc3)cc2)[C@@H](NC(=O)c2ccc(-c3ccccc3)cc2)c2cc(OCCCO)ccc2N1C(=O)c1ccccc1 | 0.0074 | 0.294 (inactive) | 0.0763 (inactive) | 0.0035 (inactive) | -0.254 (inactive) | 1.11 | -0.128 | 0.117 | 0.311 | 1.08 | -0.948 (inactive) | -0.199 | 0.358 (inactive) | 0.135 (inactive) | -0.559 (inactive) | -0.16 (inactive) | 0.0156 | 0.788 (inactive) | 0.379 (inactive) | 0.551
C#CCNC(=O)[C@H](Cc1ccccc1)NC(=O)CCC(=O)O | -0.0994 | 0.0187 (inactive) | 0.743 (inactive) | 0.656 (inactive) | 0.301 (inactive) | -0.869 | -0.146 | 0.119 | 0.544 | -0.192 | -0.077 (inactive) | -0.36 | -0.168 (inactive) | 0.748 (inactive) | -0.707 (inactive) | 0.0401 (inactive) | -0.665 | 0.658 (inactive) | -0.198 (inactive) | 0.0788
